This is part of a sample that, as a whole, favours compounds with a hit. Of some 83,000 tested, about 20% had one in any assay.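 The endpoint reported here, percent growth, reads 100 for growth as untreated, 0 for no net growth and -100 for all cells dead.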 Active and inactive are the calls of the source. Rule for the calls: active = growth percent below 10; inactive = the rest.
What was measured:
Assay in all cases: NCI-60 one-dose screen, 48 h (100 = growth as untreated, 0 = no growth, -100 = all killed)
RPMI-8226 leukemia = conditions: 10 µM unless noted
OVCAR-8 ovarian = conditions: 10 µM
OVCAR-5 ovarian = conditions: 10 µM unless noted
OVCAR-4 ovarian = conditions: 10 µM unless noted
SK-OV-3 ovarian = conditions: 10 µM unless noted
IGROV1 ovarian = conditions: 10 µM unless noted
OVCAR-3 ovarian = conditions: 10 µM unless noted
HS 578T breast = conditions: 10 µM unless noted
NCI/ADR-RES ovarian = conditions: 10 µM unless noted
T-47D breast = conditions: 10 µM unless noted

Measured: growth

Oc1cc[c]([Hg][Cl])cc1
inactive: RPMI-8226 leukemia 91.2% | OVCAR-8 ovarian 105% | OVCAR-5 ovarian 116% | OVCAR-4 ovarian 100% | SK-OV-3 ovarian 135% | IGROV1 ovarian 87.8% | OVCAR-3 ovarian 91% | HS 578T breast 85.5% | NCI/ADR-RES ovarian 107%

NCCc1ccc(OCc2ccccc2)c(OCc2ccccc2)c1
inactive: RPMI-8226 leukemia 69.7% | OVCAR-8 ovarian 79.3% | OVCAR-5 ovarian 105% | OVCAR-4 ovarian 86.3% | SK-OV-3 ovarian 91.2% | IGROV1 ovarian 75.2% | OVCAR-3 ovarian 88.3% | HS 578T breast 126% | NCI/ADR-RES ovarian 87.9% | T-47D breast 69.2%

CCOC(=O)C(NC(=O)C(Cc1ccc(N(CCCl)CCCl)cc1)NC(C)=O)C(C)C (stereo not given)
inactive: RPMI-8226 leukemia 85.1% | OVCAR-8 ovarian 83.1% | OVCAR-5 ovarian 105% | OVCAR-4 ovarian 96.4% | SK-OV-3 ovarian 82.5% | IGROV1 ovarian 79.3% | OVCAR-3 ovarian 92.5% | HS 578T breast 101% | NCI/ADR-RES ovarian 88% | T-47D breast 74.5%

CC1=C2C(=O)[C@H]3[C@@H](CC=C4C[C@@H](O)CC[C@@]43C)[C@@H]2CC[C@]12O[C@@H]1C[C@H](C)CN[C@H]1[C@H]2C
inactive: RPMI-8226 leukemia 92% | OVCAR-8 ovarian 89.3% | OVCAR-5 ovarian 94% | OVCAR-4 ovarian 96.3% | SK-OV-3 ovarian 101% | IGROV1 ovarian 26.1% | OVCAR-3 ovarian 140% | HS 578T breast 118% | NCI/ADR-RES ovarian 101% | T-47D breast 107%

C[C@H]1CCC/C=C/[C@@H]2C[C@H](O)C[C@H]2[C@H](O)/C=C/C(=O)O1
active: RPMI-8226 leukemia -17.9% | OVCAR-4 ovarian -30.5% | IGROV1 ovarian -54.8% | OVCAR-3 ovarian -37.4% | NCI/ADR-RES ovarian 7.27% | T-47D breast -26.1%
inactive: OVCAR-5 ovarian 32.1% | SK-OV-3 ovarian 35.9% | HS 578T breast 57.9%

Cc1cc(N=Nc2ccccc2C)ccc1N
inactive: RPMI-8226 leukemia 17.5% | OVCAR-8 ovarian 82.1% | OVCAR-5 ovarian 84.7% | OVCAR-4 ovarian 69.2% | SK-OV-3 ovarian 99.1% | IGROV1 ovarian 77.1% | OVCAR-3 ovarian 73.2% | NCI/ADR-RES ovarian 79.4% | T-47D breast 59%

CC1=C(CO)C2=C(C)C3(CC3)[C@@](C)(O)C(=O)C2=C1
inactive: RPMI-8226 leukemia 80.2% | OVCAR-5 ovarian 14.3% | SK-OV-3 ovarian 16.3%
active: OVCAR-3 ovarian -1.49% | HS 578T breast 8.86% | NCI/ADR-RES ovarian 3.84% | T-47D breast 7.12%

Cc1c(N)nc([C@H](CC(N)=O)NC[C@H](N)C(N)=O)nc1C(=O)N[C@H](C(=O)N[C@H](C)[C@@H](O)[C@H](C)C(=O)N[C@H](C(=O)NCCc1nc(-c2nc(C(=O)NCCC[S+](C)C)cs2)cs1)[C@@H](C)O)C(OC1OC(CO)C(O)C(O)C1OC1OC(CO)C(O)C(OC(N)=O)C1O)c1cnc[nH]1 (stereo not given in full)
inactive: RPMI-8226 leukemia 76.4% [2.5 µM] | OVCAR-5 ovarian 59.5% [2.5 µM] | OVCAR-4 ovarian 104% [2.5 µM] | SK-OV-3 ovarian 98% [2.5 µM] | IGROV1 ovarian 42.3% [2.5 µM] | OVCAR-3 ovarian 83.5% [2.5 µM] | NCI/ADR-RES ovarian 39.3% [2.5 µM] | T-47D breast 92.2% [2.5 µM]
active: HS 578T breast -2.02% [2.5 µM]

CO[C@H](/C(C)=C/C=C/C(C)=C/c1coc(C)n1)[C@H](C)[C@H]1C[C@@H](O)[C@@]2(C)O[C@H]2/C=C/[C@@H](C)[C@@H]2C[C@@H](CC(=O)O2)C[C@H]2O[C@@H]2C(=O)O1
active: RPMI-8226 leukemia -14.5% | OVCAR-4 ovarian -6.77% | IGROV1 ovarian -35.5% | OVCAR-3 ovarian -36.3% | HS 578T breast -2.81%
inactive: OVCAR-5 ovarian 34.2% | SK-OV-3 ovarian 32.3% | NCI/ADR-RES ovarian 19% | T-47D breast 64%

CC[C@@]1(O)C(=O)OCc2c1cc1n(c2=O)Cc2cc3ccccc3nc2-1
active: RPMI-8226 leukemia -39.7% | OVCAR-5 ovarian -1.11% | OVCAR-4 ovarian -36.2% | SK-OV-3 ovarian 7.05% | IGROV1 ovarian -62.2% | OVCAR-3 ovarian -34% | NCI/ADR-RES ovarian -2.49% | T-47D breast -7.95%
inactive: HS 578T breast 22.6%

O=C1c2ccccc2C(=O)C(Cl)C1Cl (stereo not given)
active: OVCAR-4 ovarian -89% | OVCAR-3 ovarian -75.2% | T-47D breast -38%
inactive: RPMI-8226 leukemia 31.1% | OVCAR-8 ovarian 91.9% | OVCAR-5 ovarian 112% | SK-OV-3 ovarian 99.5% | IGROV1 ovarian 78.4% | NCI/ADR-RES ovarian 86.5%

Cc1ccc(C(=O)OC(C(=O)O)C(OC(=O)c2ccc(C)cc2)C(=O)O)cc1 (stereo not given) (tested in a mixture with another compound)
inactive: OVCAR-8 ovarian 61.4% | OVCAR-5 ovarian 67% | OVCAR-4 ovarian 58.9% | SK-OV-3 ovarian 69.7% | IGROV1 ovarian 63% | OVCAR-3 ovarian 44.5% | HS 578T breast 40% | NCI/ADR-RES ovarian 56.3%
active: RPMI-8226 leukemia -3.01%

CCCCCCCCCCCC1CCCC(C)N1 (stereo not given)
inactive: OVCAR-8 ovarian 67.3% | OVCAR-5 ovarian 88.8% | OVCAR-4 ovarian 85.5% | SK-OV-3 ovarian 121% | OVCAR-3 ovarian 90.9% | HS 578T breast 64.5% | NCI/ADR-RES ovarian 82.7% | T-47D breast 102%
active: RPMI-8226 leukemia -34.7% | IGROV1 ovarian -40.3%

COC1=C(C)C(=O)C2=C(C1=O)C(CO)N1C(C#N)C3CC4C(C1C2N1CCOC41)N3C (stereo not given)
active: RPMI-8226 leukemia -41.3% | OVCAR-3 ovarian -18.7% | HS 578T breast -55.2% | NCI/ADR-RES ovarian -21.4% | T-47D breast -16.8%
inactive: OVCAR-5 ovarian 11.1% | SK-OV-3 ovarian 42.4%

CCC1(O)CC(OC2CC(N(C)C)C(OC3CC4OC5CC(=O)C(C)OC5OC4C(C)O3)C(C)O2)c2c(cc3c(c2O)C(=O)c2c(O)ccc(O)c2C3=O)C1C(=O)OC (stereo not given)
active: RPMI-8226 leukemia -53% | OVCAR-5 ovarian -16.1% | OVCAR-4 ovarian -53.9% | IGROV1 ovarian -78.1% | OVCAR-3 ovarian 4.8% | HS 578T breast -37% | NCI/ADR-RES ovarian -20% | T-47D breast -2.73%
inactive: SK-OV-3 ovarian 16.1%

Source: PubChem BioAssay (NCI)
